Reference: the supplement of paper PMC8975748
Structures can show the parent of a compound that is named as a salt. ± gives the standard deviation of the averaged measurements.

Key:
[1] = system: Saccharomyces cerevisiae BY4741 SeMeCo community; assay: mean cell size (pixel area) (pixels); higher = larger cells; conditions: 10 µM; 24 h; SM minimal medium
Method in brief: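 Drug was acoustically predosed into 384-well plates to a final 10 µM in SM medium, and each well received 70 µl of Saccharomyces cerevisiae BY4741 diluted to OD600 = 0.3 from an overnight preculture at OD600 = 1.0. This four-plasmid fluorescent community carries one fluorescent marker per plasmid, and each plasmid complements one auxotrophy. After 24 h, the cells were fixed with paraformaldehyde and imaged by automated confocal microscopy, and Harmony analysis yielded mean cell pixel area per well. Each value is averaged over 3 replicates. Same SeMeCo high-content imaging drug screen: Selleck FDA-approved drugs at 10 µM, 24 h in SM medium, 384-well plates, 3 replicates.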

[2] = system: Saccharomyces cerevisiae BY4741 SeMeCo community; assay: z-score of prototroph abundance vs DMSO median; higher = larger share of this subpopulation than in DMSO controls; conditions: 10 µM; 24 h; SM minimal medium; subpopulation (auxotrophy): Prototroph
Method in brief: (§1)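 Subpopulation abundance was reported as a z-score against the median of vehicle wells. The Saccharomyces cerevisiae BY4741 community, carrying four plasmids that each restored one auxotrophy and encoded a distinct fluorescent protein, was grown 24 h in minimal SM medium in 384-well plates holding library drugs at 10 µM final. Cells were paraformaldehyde-fixed and imaged by automated confocal microscopy, with single-auxotroph fluorescent strains used for thresholds and autofluorescence correction.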

[3] = system: Saccharomyces cerevisiae BY4741 SeMeCo community; assay: z-score of subpopulation abundance vs DMSO median, subpopulation auxotrophic for M; higher = larger share of this subpopulation than in DMSO controls; conditions: 10 µM; 24 h; SM minimal medium; subpopulation (auxotrophy): M
Method in brief: as §1

[4] = system: Saccharomyces cerevisiae BY4741 SeMeCo community; assay: z-score of subpopulation abundance vs DMSO median, subpopulation auxotrophic for U; higher = larger share of this subpopulation than in DMSO controls; conditions: 10 µM; 24 h; SM minimal medium; subpopulation (auxotrophy): U
Method in brief: as §1

[5] = system: Saccharomyces cerevisiae BY4741 SeMeCo community; assay: z-score of subpopulation abundance vs DMSO median, subpopulation auxotrophic for H; higher = larger share of this subpopulation than in DMSO controls; conditions: 10 µM; 24 h; SM minimal medium; subpopulation (auxotrophy): H
Method in brief: as §1

[6] = system: Saccharomyces cerevisiae BY4741 SeMeCo community; assay: z-score of subpopulation abundance vs DMSO median, subpopulation auxotrophic for LU; higher = larger share of this subpopulation than in DMSO controls; conditions: 10 µM; 24 h; SM minimal medium; subpopulation (auxotrophy): LU
Method in brief: as §1

[7] = system: Saccharomyces cerevisiae BY4741 SeMeCo community; assay: z-score of subpopulation abundance vs DMSO median, subpopulation auxotrophic for LM; higher = larger share of this subpopulation than in DMSO controls; conditions: 10 µM; 24 h; SM minimal medium; subpopulation (auxotrophy): LM
Method in brief: as §1

[8] = system: Saccharomyces cerevisiae BY4741 SeMeCo community; assay: z-score of subpopulation abundance vs DMSO median, subpopulation auxotrophic for HM; higher = larger share of this subpopulation than in DMSO controls; conditions: 10 µM; 24 h; SM minimal medium; subpopulation (auxotrophy): HM
Method in brief: as §1

[9] = system: Saccharomyces cerevisiae BY4741 SeMeCo community; assay: z-score of subpopulation abundance vs DMSO median, subpopulation auxotrophic for UM; higher = larger share of this subpopulation than in DMSO controls; conditions: 10 µM; 24 h; SM minimal medium; subpopulation (auxotrophy): UM
Method in brief: as §1

[10] = system: Saccharomyces cerevisiae BY4741 SeMeCo community; assay: z-score of subpopulation abundance vs DMSO median, subpopulation auxotrophic for HL; higher = larger share of this subpopulation than in DMSO controls; conditions: 10 µM; 24 h; SM minimal medium; subpopulation (auxotrophy): HL
Method in brief: as §1

[11] = system: Saccharomyces cerevisiae BY4741 SeMeCo community; assay: z-score of subpopulation abundance vs DMSO median, subpopulation auxotrophic for HLM; higher = larger share of this subpopulation than in DMSO controls; conditions: 10 µM; 24 h; SM minimal medium; subpopulation (auxotrophy): HLM
Method in brief: as §1

[12] = system: Saccharomyces cerevisiae BY4741 SeMeCo community; assay: z-score of subpopulation abundance vs DMSO median, subpopulation auxotrophic for HUM; higher = larger share of this subpopulation than in DMSO controls; conditions: 10 µM; 24 h; SM minimal medium; subpopulation (auxotrophy): HUM
Method in brief: as §1

[13] = system: Saccharomyces cerevisiae BY4741 SeMeCo community; assay: z-score of subpopulation abundance vs DMSO median, subpopulation auxotrophic for LUM; higher = larger share of this subpopulation than in DMSO controls; conditions: 10 µM; 24 h; SM minimal medium; subpopulation (auxotrophy): LUM
Method in brief: as §1

[14] = system: Saccharomyces cerevisiae BY4741 SeMeCo community; assay: z-score of subpopulation abundance vs DMSO median, subpopulation auxotrophic for HLUM; higher = larger share of this subpopulation than in DMSO controls; conditions: 10 µM; 24 h; SM minimal medium; subpopulation (auxotrophy): HLUM
Method in brief: as §1

[15] = system: Saccharomyces cerevisiae BY4741 SeMeCo community; assay: z-score of subpopulation abundance vs DMSO median, subpopulation auxotrophic for L; higher = larger share of this subpopulation than in DMSO controls; conditions: 10 µM; 24 h; SM minimal medium; subpopulation (auxotrophy): L
Method in brief: as §1

[16] = system: Saccharomyces cerevisiae BY4741 SeMeCo community; assay: z-score of subpopulation abundance vs DMSO median, subpopulation auxotrophic for HU; higher = larger share of this subpopulation than in DMSO controls; conditions: 10 µM; 24 h; SM minimal medium; subpopulation (auxotrophy): HU
Method in brief: as §1

Row | Structure (SMILES) | mean cell size [1] | z-score of prototroph abundance [2] | z-score of subpopulation abundance [3] | z-score of subpopulation abundance [4] | z-score of subpopulation abundance [5] | z-score of subpopulation abundance [6] | z-score of subpopulation abundance [7] | z-score of subpopulation abundance [8] | z-score of subpopulation abundance [9] | z-score of subpopulation abundance [10] | z-score of subpopulation abundance [11] | z-score of subpopulation abundance [12] | z-score of subpopulation abundance [13] | z-score of subpopulation abundance [14] | z-score of subpopulation abundance [15] | z-score of subpopulation abundance [16]
1 | CCCCC(=O)O[C@H]1CC[C@H]2[C@@H]3CCc4cc(O)ccc4[C@H]3CC[C@]12C [Estradiol valerate] | 12.4 ± 0.22 | 0.39 | 0.23 | 0.05 | -0.49 | -0.16 | -0.71 | -0.23 | 0 | -0.58 | -0.87 | 0.19 | -0.45 | -0.75 | – | –
2 | Cc1noc(NS(=O)(=O)c2ccc(N)cc2)c1C [Sulfisoxazole] | 12.4 ± 0.16 | -1.42 | 0.18 | – | -0.4 | 1.45 | – | 0.12 | 1.17 | 0.35 | 1.44 | – | 1.7 | 1.03 | 0.65 | 0.32
3 | CCOc1cc(N)c(Cl)cc1C(=O)NCC1CN(Cc2ccc(F)cc2)CCO1 (centres undefined) [Mosapride] | 12.5 ± 0.23 | 0.05 | 0.39 | -0.39 | 0.06 | 0.77 | – | – | -0.47 | -0.5 | 0.45 | 0.4 | -0.04 | 0.05 | -0.65 | 0.02
4 | CCN[C@@H]1C[C@H](N)[C@@H](O[C@H]2OC(CN)=CC[C@H]2N)[C@H](O)[C@H]1O[C@H]1OC[C@](C)(O)[C@H](NC)[C@H]1O [Netilmicin Sulfate] | – | -0.66 | 1.38 | 0.67 | -0.25 | 0.47 | 0.44 | 0.03 | 0.17 | -0.24 | 1.14 | 0.71 | 0.72 | 0.72 | -0.06 | 0.01
5 | COc1ccc([C@@H]2Sc3ccccc3N(CCN(C)C)C(=O)[C@@H]2OC(C)=O)cc1 [Diltiazem HCl] | 12.5 ± 0.27 | 0.76 | -0.12 | -0.19 | -0.4 | -0.4 | 0.01 | -0.74 | – | -0.78 | -0.37 | -0.36 | -0.24 | -0.3 | – | -0.1
6 | OCCOc1ccc(/C(=C(/CCCl)c2ccccc2)c2ccccc2)cc1 [Ospemifene] | 12.7 ± 0.24 | 0.59 | 0.43 | -0.86 | 0.74 | -1.59 | -0.34 | 1.37 | -0.91 | 0.7 | -0.21 | – | -0.52 | -0.5 | -0.6 | -0.18
7 | CCCOc1ccc2c(c1)CC[C@@H]1[C@@H]2CC[C@]2(C)[C@@H](OC)CC[C@@H]12 [Promestriene] | 12.5 ± 0.26 | -1.13 | 1.08 | 0.31 | 0.19 | 0.62 | 0.33 | 0.25 | – | 0.84 | – | 1.7 | 1.34 | 0.24 | 0.77 | 0.21
8 | Cc1onc(-c2c(F)cccc2Cl)c1C(=O)N[C@@H]1C(=O)N2[C@@H]1SC(C)(C)[C@@H]2C(=O)O [Flucloxacillin sodium] | – | -0.59 | 1.08 | 0.55 | -0.11 | 0.16 | -0.65 | 0.12 | 0.64 | – | -0.51 | 0.1 | -0.02 | -0.68 | -0.25 | -0.23
9 | CN1C2CCC1CC(OC(=O)C(O)c1ccccc1)C2 (centres undefined) [Homatropine Bromide] | – | -0.38 | -0.4 | 1.49 | -0.41 | 0.66 | -0.11 | -1.06 | 0.94 | -0.63 | -0.76 | – | 0.09 | – | -0.11 | 0.61
10 | CC[C@H](C)C(=O)O[C@H]1C[C@H](O)C=C2C=C[C@H](C)[C@H](CC[C@@H](O)C[C@@H](O)CC(=O)O)[C@H]21 [Pravastatin] | – | – | 0.52 | 1.19 | 0.39 | 0.89 | 0.2 | – | 1.36 | 0.42 | -0.51 | 1.56 | 0.59 | – | -0.43 | 1.19
11 | Cc1ncc([N+](=O)[O-])n1C [Dimetridazole] | 12.5 ± 0.19 | 0.38 | -0.26 | -0.07 | 0.05 | -0.31 | -0.99 | – | -0.37 | – | 0.46 | – | – | 0.31 | -1.34 | 0.17
12 | CN1CCN(CC(=O)N2c3ccccc3C(=O)Nc3cccnc32)CC1 [Pirenzepine dihydrochloride] | 11.97 ± 0.054 | 0.72 | -0.96 | -0.46 | 0.01 | -0.44 | – | -0.85 | -0.76 | -0.63 | -0.87 | – | -1.37 | -0.89 | -0.62 | -0.67
13 | C#C[C@]1(O)CC[C@H]2[C@@H]3CCC4=CC(=O)CC[C@@H]4[C@H]3C(=C)C[C@@]21CC [Etonogestrel] | – | 0.26 | -1.48 | – | 0.15 | 0.5 | -0.7 | -1.24 | 0.08 | -0.29 | -0.55 | -0.52 | – | -0.23 | -0.43 | 0.83
14 | CC1(C)CC[C@]2(C(=O)O)CC[C@]3(C)C(=CC[C@@H]4[C@@]5(C)CC[C@H](O)C(C)(C)[C@@H]5CC[C@]43C)[C@@H]2C1 [Oleanolic Acid] | – | -0.29 | 0.25 | -0.6 | -0.07 | -0.16 | 0.88 | 1.05 | 0.1 | 0.59 | – | 0.93 | 0.78 | 0.12 | -0.03 | 0.23
15 | CCOC(=O)C1=C(COCCN)NC(C)=C(C(=O)OC)C1c1ccccc1Cl (centres undefined) [Amlodipine Besylate] | 12.6 ± 0.18 | – | 5.2 | -6.89 | 3.81 | -6.85 | – | 4.12 | -8.17 | 4.37 | – | -6.15 | -4.74 | -1.58 | 2.94 | -7.3
